# Reference: the supplement of paper PMC6411743
# ± gives the standard deviation of the averaged measurements. Of roughly 6,200 targets only a part is listed; those with the largest changes were picked by preference.
# Compound: Nc1ncnc2c1ncn2[C@@H]1O[C@H](COP(=O)(O)OP(=O)(O)NP(=O)(O)O)[C@@H](O)[C@H]1O [adenylyl imidodiphosphate]
# Test: NP40-soluble protein abundance relative to vehicle (solubility fold change) (ratio); higher = more soluble protein in presence of AMP-PNP
# Summary of the method: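 Eight concentrations, 0.1 to 10 mM, were tested on Jurkat crude lysate for 10 min at room temperature and then 3 min at 37 °C, in three independent experiments. The lysate was solubilised with 0.8% NP40 and benzonase, ultracentrifuged, and the supernatant TMT-labelled for LC-MS/MS. Each value is the fold change against the detergent-processed vehicle in its own replicate, from vsn-normalised intensities.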
# Chain of UniProt Q13243 (Q13243 whole entry): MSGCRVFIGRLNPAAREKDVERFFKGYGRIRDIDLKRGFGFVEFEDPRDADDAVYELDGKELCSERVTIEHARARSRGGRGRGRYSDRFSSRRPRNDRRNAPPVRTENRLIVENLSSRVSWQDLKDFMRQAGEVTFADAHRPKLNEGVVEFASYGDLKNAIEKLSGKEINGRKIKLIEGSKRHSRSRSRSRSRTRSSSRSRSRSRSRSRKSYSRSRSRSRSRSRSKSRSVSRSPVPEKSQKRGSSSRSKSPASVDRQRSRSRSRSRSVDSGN
# Chain of UniProt P13984 (P13984 whole entry): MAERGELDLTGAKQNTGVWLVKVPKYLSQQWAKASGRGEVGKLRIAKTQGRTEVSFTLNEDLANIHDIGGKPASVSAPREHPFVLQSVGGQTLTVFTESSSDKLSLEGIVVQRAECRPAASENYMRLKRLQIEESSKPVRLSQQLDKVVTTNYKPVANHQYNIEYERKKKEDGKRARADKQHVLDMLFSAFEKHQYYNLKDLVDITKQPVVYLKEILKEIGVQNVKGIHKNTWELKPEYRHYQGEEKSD
# Chain of UniProt P10412 (P10412 whole entry): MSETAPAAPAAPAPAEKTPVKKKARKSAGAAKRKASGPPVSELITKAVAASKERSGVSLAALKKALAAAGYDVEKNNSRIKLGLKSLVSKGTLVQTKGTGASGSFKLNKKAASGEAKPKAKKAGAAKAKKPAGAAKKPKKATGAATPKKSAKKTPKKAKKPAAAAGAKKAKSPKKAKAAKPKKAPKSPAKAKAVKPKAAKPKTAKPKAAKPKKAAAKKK
# Chain of UniProt P55795 (P55795 whole entry): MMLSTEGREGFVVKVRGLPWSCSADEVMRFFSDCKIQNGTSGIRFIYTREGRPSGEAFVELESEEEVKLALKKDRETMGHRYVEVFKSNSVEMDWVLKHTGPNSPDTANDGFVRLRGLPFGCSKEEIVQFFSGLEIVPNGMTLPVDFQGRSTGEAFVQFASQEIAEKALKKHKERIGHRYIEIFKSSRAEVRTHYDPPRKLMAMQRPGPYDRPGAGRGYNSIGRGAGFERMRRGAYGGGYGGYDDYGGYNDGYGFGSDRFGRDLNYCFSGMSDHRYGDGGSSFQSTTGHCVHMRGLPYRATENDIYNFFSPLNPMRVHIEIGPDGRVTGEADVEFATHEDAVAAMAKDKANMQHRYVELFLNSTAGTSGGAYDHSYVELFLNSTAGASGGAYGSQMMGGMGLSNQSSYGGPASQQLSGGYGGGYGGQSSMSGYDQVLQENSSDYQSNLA
# Chain of UniProt P05771 (P05771 whole entry, looked up): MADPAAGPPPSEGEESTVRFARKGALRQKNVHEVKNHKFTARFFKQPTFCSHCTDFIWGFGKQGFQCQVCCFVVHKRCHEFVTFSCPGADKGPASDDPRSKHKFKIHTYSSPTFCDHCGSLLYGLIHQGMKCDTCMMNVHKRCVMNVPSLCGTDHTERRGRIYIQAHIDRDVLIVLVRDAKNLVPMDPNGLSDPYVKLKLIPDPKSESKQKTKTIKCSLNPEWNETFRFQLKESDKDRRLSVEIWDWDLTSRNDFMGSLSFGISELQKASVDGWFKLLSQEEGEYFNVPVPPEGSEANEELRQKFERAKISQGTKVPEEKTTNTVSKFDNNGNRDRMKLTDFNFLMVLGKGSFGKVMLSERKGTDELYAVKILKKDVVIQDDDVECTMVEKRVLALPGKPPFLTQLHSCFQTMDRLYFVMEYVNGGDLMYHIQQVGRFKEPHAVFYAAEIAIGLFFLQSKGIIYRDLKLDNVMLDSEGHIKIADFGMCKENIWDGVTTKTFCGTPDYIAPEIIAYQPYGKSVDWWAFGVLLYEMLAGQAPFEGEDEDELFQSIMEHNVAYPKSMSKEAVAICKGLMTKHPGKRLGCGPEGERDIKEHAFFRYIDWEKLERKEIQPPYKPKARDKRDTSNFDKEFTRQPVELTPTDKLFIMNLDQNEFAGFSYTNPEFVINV
# Chain of UniProt P40818 (P40818 whole entry): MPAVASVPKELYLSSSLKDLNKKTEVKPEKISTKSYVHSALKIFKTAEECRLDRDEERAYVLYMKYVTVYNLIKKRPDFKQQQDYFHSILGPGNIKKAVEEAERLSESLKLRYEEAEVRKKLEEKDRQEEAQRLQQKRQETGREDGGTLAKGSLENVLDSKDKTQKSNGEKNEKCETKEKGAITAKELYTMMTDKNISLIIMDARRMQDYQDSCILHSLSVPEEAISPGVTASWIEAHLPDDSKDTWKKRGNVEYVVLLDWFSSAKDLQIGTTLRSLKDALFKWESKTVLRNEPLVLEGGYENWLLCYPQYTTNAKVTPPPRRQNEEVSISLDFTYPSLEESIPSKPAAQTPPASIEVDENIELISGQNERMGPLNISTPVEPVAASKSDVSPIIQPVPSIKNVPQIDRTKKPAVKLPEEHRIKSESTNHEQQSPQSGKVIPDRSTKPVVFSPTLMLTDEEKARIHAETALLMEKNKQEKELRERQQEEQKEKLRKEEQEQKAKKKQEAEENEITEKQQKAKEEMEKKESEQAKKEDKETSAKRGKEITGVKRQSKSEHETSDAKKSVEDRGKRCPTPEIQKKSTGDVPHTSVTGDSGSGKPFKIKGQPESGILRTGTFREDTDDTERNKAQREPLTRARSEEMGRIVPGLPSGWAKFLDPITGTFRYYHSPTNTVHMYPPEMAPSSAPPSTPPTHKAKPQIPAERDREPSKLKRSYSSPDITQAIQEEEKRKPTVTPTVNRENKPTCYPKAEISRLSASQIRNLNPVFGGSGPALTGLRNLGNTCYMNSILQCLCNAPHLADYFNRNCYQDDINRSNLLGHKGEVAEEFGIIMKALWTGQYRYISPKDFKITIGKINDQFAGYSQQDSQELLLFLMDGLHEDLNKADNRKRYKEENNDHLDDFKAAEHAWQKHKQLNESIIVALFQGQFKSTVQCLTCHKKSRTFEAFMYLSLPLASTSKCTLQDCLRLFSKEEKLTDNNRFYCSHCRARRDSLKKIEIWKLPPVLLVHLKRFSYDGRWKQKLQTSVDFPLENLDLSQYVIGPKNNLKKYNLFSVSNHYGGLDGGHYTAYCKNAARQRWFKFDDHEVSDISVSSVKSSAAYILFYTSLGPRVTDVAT
# Chain of UniProt P55160 (P55160 whole entry): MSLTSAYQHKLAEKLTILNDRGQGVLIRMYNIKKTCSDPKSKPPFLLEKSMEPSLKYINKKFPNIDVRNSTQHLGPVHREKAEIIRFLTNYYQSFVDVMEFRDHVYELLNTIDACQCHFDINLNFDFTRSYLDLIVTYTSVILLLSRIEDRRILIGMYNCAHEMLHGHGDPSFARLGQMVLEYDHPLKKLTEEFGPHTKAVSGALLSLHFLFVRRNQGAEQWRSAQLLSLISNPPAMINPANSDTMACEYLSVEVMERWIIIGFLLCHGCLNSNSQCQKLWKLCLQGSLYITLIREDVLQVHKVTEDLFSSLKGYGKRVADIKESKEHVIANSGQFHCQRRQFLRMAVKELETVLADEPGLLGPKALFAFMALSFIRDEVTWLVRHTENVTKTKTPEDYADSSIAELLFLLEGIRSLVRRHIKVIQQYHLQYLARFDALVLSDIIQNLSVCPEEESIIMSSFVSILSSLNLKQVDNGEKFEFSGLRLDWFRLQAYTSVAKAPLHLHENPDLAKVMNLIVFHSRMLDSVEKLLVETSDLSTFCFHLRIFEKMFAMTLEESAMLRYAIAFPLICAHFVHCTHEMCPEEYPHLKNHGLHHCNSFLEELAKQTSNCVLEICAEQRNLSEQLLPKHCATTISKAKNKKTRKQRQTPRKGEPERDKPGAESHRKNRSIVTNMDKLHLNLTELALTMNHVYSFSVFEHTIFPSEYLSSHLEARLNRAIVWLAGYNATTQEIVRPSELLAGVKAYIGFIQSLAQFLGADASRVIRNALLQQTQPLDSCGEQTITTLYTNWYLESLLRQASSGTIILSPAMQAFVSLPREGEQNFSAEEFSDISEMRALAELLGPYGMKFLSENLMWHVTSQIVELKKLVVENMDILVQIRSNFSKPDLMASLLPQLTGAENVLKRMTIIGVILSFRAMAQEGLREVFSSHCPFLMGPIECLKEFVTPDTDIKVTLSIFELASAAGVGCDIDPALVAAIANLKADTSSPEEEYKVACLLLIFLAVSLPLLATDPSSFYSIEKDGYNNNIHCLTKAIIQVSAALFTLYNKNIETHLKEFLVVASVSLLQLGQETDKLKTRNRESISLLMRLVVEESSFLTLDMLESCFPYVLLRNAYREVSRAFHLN
# Chain of UniProt Q05048 (Q05048 whole entry): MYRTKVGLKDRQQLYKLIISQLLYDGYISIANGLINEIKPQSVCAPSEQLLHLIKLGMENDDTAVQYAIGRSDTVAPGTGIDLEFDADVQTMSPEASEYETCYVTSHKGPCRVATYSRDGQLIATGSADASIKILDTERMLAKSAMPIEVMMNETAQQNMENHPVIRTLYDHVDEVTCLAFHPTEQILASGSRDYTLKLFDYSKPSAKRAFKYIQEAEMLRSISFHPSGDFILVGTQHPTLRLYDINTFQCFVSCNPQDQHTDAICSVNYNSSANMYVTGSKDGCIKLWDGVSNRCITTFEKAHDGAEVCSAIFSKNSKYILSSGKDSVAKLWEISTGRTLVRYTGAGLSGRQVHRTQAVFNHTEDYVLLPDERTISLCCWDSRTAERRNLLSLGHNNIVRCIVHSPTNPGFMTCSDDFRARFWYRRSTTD
# Chain of UniProt Q00013 (Q00013 whole entry): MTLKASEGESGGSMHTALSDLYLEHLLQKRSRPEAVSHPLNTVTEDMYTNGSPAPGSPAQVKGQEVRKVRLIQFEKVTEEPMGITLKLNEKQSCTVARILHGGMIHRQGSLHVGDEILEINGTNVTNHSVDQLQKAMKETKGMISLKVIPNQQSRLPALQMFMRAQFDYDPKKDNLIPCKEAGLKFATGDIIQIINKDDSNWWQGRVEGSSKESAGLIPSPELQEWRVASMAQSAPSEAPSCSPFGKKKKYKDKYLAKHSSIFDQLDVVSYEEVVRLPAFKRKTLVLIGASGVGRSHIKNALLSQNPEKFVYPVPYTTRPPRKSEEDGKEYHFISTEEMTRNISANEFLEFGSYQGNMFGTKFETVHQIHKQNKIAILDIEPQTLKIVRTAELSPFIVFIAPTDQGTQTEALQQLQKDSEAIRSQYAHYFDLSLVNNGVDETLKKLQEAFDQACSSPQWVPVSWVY
Target,NP40-soluble protein abundance (concentration: 1mM),NP40-soluble protein abundance (concentration: 2mM),NP40-soluble protein abundance (concentration: 4mM),NP40-soluble protein abundance (concentration: 6mM),NP40-soluble protein abundance (concentration: 8mM),NP40-soluble protein abundance (concentration: 10mM)
P0DN76|Q01081 (UniProt Q01081+P0DN76),1.04 ± 0.065,1.06 ± 0.083,1.12 ± 0.05,1.29 ± 0.099,1.47 ± 0.18,1.51 ± 0.18
ARID4A (UniProt P29374),1.06 ± 0.053,1.07 ± 0.039,1.07 ± 0.036,1.03 ± 0.031,1.01 ± 0.032,1.07 ± 0.033
POLR3D (UniProt P05423),0.982 ± 0.017,1.01 ± 0.02,0.993 ± 0.035,0.961 ± 0.041,0.971 ± 0.037,0.998 ± 0.065
ACTR1B (UniProt P42025),1 ± 0.062,0.927 ± 0.12,0.983 ± 0.071,0.986 ± 0.029,0.965 ± 0.063,0.961 ± 0.091
RPS3A (UniProt P61247),0.96 ± 0.052,0.931 ± 0.044,0.918 ± 0.11,0.895 ± 0.081,0.83 ± 0.057,0.947 ± 0.11
UniProt P08559|P08559-3|P08559-4|P08559-2,0.979 ± 0.13,0.94 ± 0.13,0.925 ± 0.13,0.923 ± 0.17,0.95 ± 0.12,0.965 ± 0.15
UniProt P52948|P52948-2|P52948-5|P52948-6,1.07 ± 0.047,1.1 ± 0.015,1.13 ± 0.018,1.22 ± 0.056,1.28 ± 0.02,1.417 ± 0.011
RBM34 (UniProt P42696),1.07 ± 0.069,1.12 ± 0.044,1.15 ± 0.082,1.23 ± 0.12,1.23 ± 0.12,1.36 ± 0.16
UniProt P05771|P05771-2,1.05 ± 0.019,1.03 ± 0.016,1.04 ± 0.029,1.04 ± 0.012,1.05 ± 0.017,1.04 ± 0.03
CSTF1 (UniProt Q05048),0.9781 ± 0.0088,0.931 ± 0.075,1 ± 0.015,1 ± 0.015,1.069 ± 0.0036,1.02 ± 0.046
UniProt P42285,1.006 ± 0.0056,0.982 ± 0.062,1.07 ± 0.033,1.1 ± 0.036,1.14 ± 0.068,1.13 ± 0.089
ERAL1 (UniProt O75616),0.7647 ± 0.0038,0.6675 ± 0.0031,0.716 ± 0.036,0.681 ± 0.011,0.674 ± 0.062,0.636 ± 0.04
YBX1 (UniProt P67809),0.986 ± 0.088,1.22 ± 0.36,1.07 ± 0.12,1.23 ± 0.072,1.21 ± 0.031,1.34 ± 0.067
USP4 (UniProt Q13107),1 ± 0.018,0.967 ± 0.044,1 ± 0.046,0.97 ± 0.042,0.975 ± 0.039,0.942 ± 0.038
HIST1H1E (UniProt P10412),1.04 ± 0.06,1.15 ± 0.09,1.12 ± 0.05,1.25 ± 0.15,1.24 ± 0.23,1.56 ± 0.14
UniProt Q13243,1.1 ± 0.056,1.2 ± 0.091,1.17 ± 0.07,1.19 ± 0.013,1.208 ± 0.0093,1.36 ± 0.12
UniProt O95104|O95104-3|O95104-2,1.1 ± 0.033,1.22 ± 0.083,1.26 ± 0.039,1.34 ± 0.14,1.39 ± 0.071,1.46 ± 0.063
USP8 (UniProt P40818),1.036 ± 0.0058,1.05 ± 0.033,1.048 ± 0.0058,0.997 ± 0.015,0.996 ± 0.042,1.01 ± 0.033
UniProt Q01082|Q01082-3,1.05 ± 0.028,1.08 ± 0.035,1.05 ± 0.019,1.08 ± 0.06,1.05 ± 0.032,1.09 ± 0.056
HNRNPH2 (UniProt P55795),0.9889 ± 0.0045,0.934 ± 0.086,0.946 ± 0.028,0.947 ± 0.023,0.9566 ± 0.0082,0.908 ± 0.019
NUP155 (UniProt O75694),0.983 ± 0.046,0.919 ± 0.062,1 ± 0.025,0.98 ± 0.039,1.01 ± 0.035,1 ± 0.023
GTF2F2 (UniProt P13984),1 ± 0.011,1.06 ± 0.023,1.04 ± 0.019,1.07 ± 0.018,1.07 ± 0.015,1.103 ± 0.0083
MPP1 (UniProt Q00013),1.01 ± 0.015,0.964 ± 0.035,1.01 ± 0.028,0.978 ± 0.028,1.01 ± 0.048,0.986 ± 0.034
RBM5 (UniProt P52756),1.05 ± 0.026,1.072 ± 0.0062,1.09 ± 0.038,1.06 ± 0.071,1.06 ± 0.061,1.1 ± 0.071
CDK6 (UniProt Q00534),0.987 ± 0.029,0.951 ± 0.022,0.959 ± 0.03,0.967 ± 0.012,0.945 ± 0.033,0.91 ± 0.029
NCKAP1L (UniProt P55160),0.975 ± 0.021,0.905 ± 0.085,0.955 ± 0.027,0.955 ± 0.072,0.975 ± 0.046,0.914 ± 0.037
ECHS1 (UniProt P30084),0.9976 ± 0.0068,0.9885 ± 0.006,0.955 ± 0.029,0.994 ± 0.02,0.963 ± 0.017,0.961 ± 0.015
DNAJC3 (UniProt Q13217),0.978 ± 0.031,0.9648 ± 0.0063,0.973 ± 0.011,1.01 ± 0.014,0.985 ± 0.021,0.999 ± 0.022
UniProt P60228,1.04 ± 0.073,1.04 ± 0.077,1.1 ± 0.11,1.18 ± 0.12,1.24 ± 0.12,1.33 ± 0.2
UniProt P09651-2|P09651,1.04 ± 0.11,1.09 ± 0.075,1.09 ± 0.11,1.14 ± 0.15,1.18 ± 0.15,1.25 ± 0.18
